Laboratory results taken from PubChem BioAssay (NCI).
Compounds without any hit were thinned out: in the full panel of roughly 79,000, 15% have a hit. A number with no mark means an inactive call. The source made the active and inactive calls. Cut-off read from the data, not from the text of the source: active = growth inhibition above about 70%; inactive = the rest.

Legend:
[1] = NCI Yeast Anticancer Drug Screen. Data for the rad50 strain (AID 155);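 note: 0% = growth of vehicle-only cultures of the same strain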; details: S. cerevisiae rad50 strain growth inhibition, active compounds read high
In short: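 A DNA repair-deficient yeast mutant serves as the test organism; compound-induced growth inhibition is calculated against vehicle-treated cells.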

[2] = NCI Yeast Anticancer Drug Screen. Data for the mec2-1 strain (AID 157); details: S. cerevisiae mec2-1 strain, active compounds read high
In short: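 Yeast mec2-1 mutant treated with compound. Readout: growth inhibition vs vehicle controls.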

[3] = NCI Yeast Anticancer Drug Screen. Data for the sgs1 mgt1 strain (AID 161);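 note: 0% = growth of cultures given vehicle only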; details: S. cerevisiae sgs1 mgt1 strain, active compounds read high
In short: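 Read-out: growth inhibition vs vehicle controls. Cells: mutant yeast strain deficient in DNA damage repair.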

[4] = NCI Yeast Anticancer Drug Screen. Data for the cln2 rad14 strain (AID 165);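 note: 0% = growth equal to vehicle treated cultures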; details: S. cerevisiae cln2 rad14 strain, active compounds read high
In short: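 cln2 rad14 yeast strain; compound exposure; growth inhibition read vs vehicle controls.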

[5] = NCI Yeast Anticancer Drug Screen. Data for the bub3 strain (AID 167); details: S. cerevisiae bub3 mutant strain, active compounds read high
In short: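 Inhibition values come from growth of compound-treated mutant yeast normalised to vehicle-treated controls.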

[6] = NCI Yeast Anticancer Drug Screen. Data for the mlh1 rad18 strain (AID 175); details: S. cerevisiae mlh1 rad18 strain growth inhibition, active compounds read high
In short: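 Yeast w/ defined DNA-repair lesions; compound exposure; growth vs vehicle controls → % inhibition.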

[7] = at 5.0 µM (retest, dose inferred, filed as 0.5)
[8] = at 50.0 µM (retest, dose inferred, filed as 5.0)

SMILES	growth inhibition [1, 7]	growth inhibition [1, 8]	growth inhibition ([1]; at 50.0 µM)	growth inhibition [2, 7]	growth inhibition [2, 8]	growth inhibition ([2]; at 50.0 µM)	growth inhibition [3, 7]	growth inhibition [3, 8]	growth inhibition ([3]; at 50.0 µM)	growth inhibition [4, 7]	growth inhibition [4, 8]	growth inhibition ([4]; at 50.0 µM)	growth inhibition [5, 7]	growth inhibition [5, 8]	growth inhibition ([5]; at 50.0 µM)	growth inhibition [6, 7]	growth inhibition [6, 8]	growth inhibition ([6]; at 50.0 µM)
Clc1ccc(/C=N\Nc2c3ccccc3nc3ccccc23)cc1Cl	-5%	25%	71% (active)	13%	21%	14.6%	1%	38%	58.4%	-3%	4%	11.9%	13%	44%	28.1%	1%	57%	61.8%
NNc1c(F)c(F)c(-c2c(F)c(F)c(NN)c(F)c2F)c(F)c1F	42%	71% (active)	87.6% (active)	38%	68%	89.2% (active)	23%	98% (active)	91.5% (active)	48%	99% (active)	89.8% (active)	43%	98% (active)	90.1% (active)	39%	59%	86.8% (active)
N#CC12CCCC(=O)N1c1ccccc1S2 (stereo not given)	10%	5%	12.9%	-7%	10%	7.85%	1%	1%	-2.3%	-12%	-3%	43.5%	3%	1%	-6.8%	14%	-2%	-10.2%
O=[N+]([O-])c1cccc(Cl)c1C(Nc1nncs1)Nc1nncs1	7%	60%	55.5%	7%	41%	27.7%	10%	67%	73.9% (active)	-1%	20%	26.6%	-2%	22%	33.8%	3%	82% (active)	68.3%
Cc1ccc(OC/C=C/c2ccc(Cl)cc2)cc1	-2%	75% (active)	77.2% (active)	0%	88% (active)	53.1%	16%	91% (active)	85.2% (active)	-2%	84% (active)	65%	2%	86% (active)	67.4%	5%	90% (active)	85.2% (active)
COc1ccc2[nH]c3ccc4cc[n+](CCN5CCC(C6CCN(CC[n+]7ccc8ccc9[nH]c%10ccc(OC)cc%10c9c8c7)CC6)CC5)cc4c3c2c1	69%	98% (active)	90.4% (active)	57%	98% (active)	93.5% (active)	29%	98% (active)	90.1% (active)	34%	96% (active)	91.1% (active)	22%	96% (active)	91.1% (active)	77% (active)	97% (active)	90.5% (active)
Cc1ccc(C2(C)CC/C(=N/O)c3cc(C)c(C)cc32)cc1C (stereo not given)	72% (active)	89% (active)	90.5% (active)	61%	88% (active)	90.8% (active)	66%	90% (active)	88.7% (active)	63%	91% (active)	91.2% (active)	80% (active)	92% (active)	87.9% (active)	83% (active)	92% (active)	90.5% (active)
CN(C)CC1(C)CC/C(=C\c2ccc(Cl)cc2)C1=O (stereo not given)	3%	28%	62%	-14%	16%	38.2%	7%	39%	67.7%	10%	36%	52.5%	15%	65%	35.4%	9%	57%	71.1% (active)
CN(C)CC(C)(C)C(/C=C/c1ccccc1)=N\Nc1ccccc1	3%	61%	98.1% (active)	0%	68%	90.2% (active)	12%	72% (active)	97.8% (active)	6%	47%	97.3% (active)	1%	91% (active)	98.6% (active)	2%	76% (active)	98.3% (active)
CN(C)CCC1(C2=CCCC2)CC/C(=C\c2ccc(Cl)cc2)C1=O (stereo not given)	24%	86% (active)	94.3% (active)	28%	96% (active)	94.3% (active)	26%	97% (active)	94% (active)	31%	97% (active)	92.3% (active)	37%	98% (active)	92.2% (active)	33%	97% (active)	87.5% (active)
